This note sets out measurements from PubChem BioAssay (NCI).

The structures appear in SMILES notation. Compounds without any hit were thinned out: in the full panel of roughly 83,000, 20% have a hit.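 Cells were grown in 96-well plates and exposed to the test compound at a single concentration for 48 hours; results are reported as percent growth, with values below 10 considered active.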 Values without a mark were called inactive. Calls of active or inactive are those of the source.

Test systems include EKVX NSCLC; SN12C renal; UO-31 renal; TK-10 renal; ACHN renal; CAKI-1 renal; A498 renal; CCRF-CEM leukemia; MOLT-4 leukemia.
What all share (assay): NCI-60 one-dose screen, 48 h (100 = growth as untreated, 0 = no growth, -100 = all killed)
Conditions in all cases: 10 µM unless noted

In the case of `C[C@@H]1CN(c2ccc3ncc(C#Cc4cncc(C(=O)Nc5ccc(CN6CCN(C)CC6)c(C(F)(F)F)c5)c4)n3n2)C[C@@H](C)O1`, the growth was -96% (active) with EKVX NSCLC; -66.5% (active) in the assay on SN12C renal; -99.3% (active) in the assay on UO-31 renal; -98% (active) in the assay on TK-10 renal; -95.3% (active) in the assay with ACHN renal; -95.3% (active) in the assay with CAKI-1 renal. Besides, the results for the growth in the assay on A498 renal, in the assay on CCRF-CEM leukemia and with MOLT-4 leukemia were -99% (active), -36% (active) and 4.86% (active), respectively.

Regarding `Fc1cccc(CNc2nc(SCCN3CCOCC3)nc3c2cnn3CC(Cl)c2ccc(Br)cc2)c1` (configuration not stated), the growth was 41.1% in the assay on EKVX NSCLC; 36.5% in the assay with SN12C renal; -3.52% (active) with UO-31 renal; 46.7% in the assay with TK-10 renal; 17.3% in the assay on ACHN renal; 26.7% in the assay on CAKI-1 renal. For the same compound, the growth in the assay with A498 renal was 57.2%; in the assay with CCRF-CEM leukemia, 6.67% (active); with MOLT-4 leukemia, -23.8% (active).

For the compound `O=C(NN1C(=O)/C(=C/C=C/c2ccc([N+](=O)[O-])o2)SC1=S)c1ccc([N+](=O)[O-])cc1`, the growth in the assay on EKVX NSCLC is -97.8% (active); in the assay on SN12C renal, -99.9% (active); in the assay with UO-31 renal it was -100% (active); in the assay on TK-10 renal, -98% (active); with ACHN renal, -100% (active); with CAKI-1 renal, -100% (active). For the same compound, the growth in the assay on A498 renal was -95.8% (active); with CCRF-CEM leukemia it was -37.2% (active); with MOLT-4 leukemia, -3.98% (active).

Regarding `CC1=NN(C2=NC(=O)C(CC(=O)Nc3ccccc3C(F)(F)F)S2)C(c2ccc(N(C)C)cc2)C1` (configuration not stated), the growth with EKVX NSCLC is 48.5%; in the assay with SN12C renal, 46.5%; in the assay on UO-31 renal, 41.6%; in the assay with TK-10 renal, 71.5%; in the assay with ACHN renal, 35.8%; in the assay on CAKI-1 renal, 71%. The results for the growth in the assay with A498 renal, with CCRF-CEM leukemia and with MOLT-4 leukemia were 79.2%, 36.9% and 28.4%, respectively.

`Clc1ccc(CNc2nc(SCCN3CCOCC3)nc3c2cnn3CC(Cl)c2ccc(Br)cc2)cc1` (configuration not stated): the growth is 31.8% with EKVX NSCLC; 42.7% with SN12C renal; 28.5% with UO-31 renal; 68.7% in the assay on TK-10 renal; 23.5% in the assay with ACHN renal; 45% in the assay with CAKI-1 renal. Also, the growth in the assay on A498 renal was 106%; in the assay on CCRF-CEM leukemia, 19.7%; in the assay with MOLT-4 leukemia, -22.7% (active).

`CCOc1ccccc1NC(=O)N/C(N)=N/c1nc2ccccc2s1`: the growth is 42.9% in the assay on EKVX NSCLC; 8.49% (active) in the assay with SN12C renal; 44.6% with UO-31 renal; 63% in the assay on TK-10 renal; 18.5% in the assay with ACHN renal; 17.8% in the assay with CAKI-1 renal. Also, the growth with A498 renal was 90.9%; in the assay with CCRF-CEM leukemia it was 0.25% (active); in the assay with MOLT-4 leukemia, 7.53% (active).

For the compound `O=C(N/N=C/c1ccc(-c2cccc([N+](=O)[O-])c2)s1)c1[nH]c2ccc(Br)cc2c1-c1ccccc1`, the growth with EKVX NSCLC was 94.7%; with SN12C renal it was 91.4%; in the assay with UO-31 renal it was 82.1%; in the assay with TK-10 renal it was 101%; in the assay on ACHN renal, 87.3%; in the assay with CAKI-1 renal it was 90.4%. Further, the growth in the assay with A498 renal is 132%; in the assay with CCRF-CEM leukemia, 91%; in the assay on MOLT-4 leukemia it was 69.3%.

With `CN1CCN(c2ccc3c4c(cccc24)C(=O)N(c2cccc(-c4nn(-c5ccccc5)cc4-c4nc5ccccc5s4)c2)C3=O)CC1`, the growth was 107% in the assay on EKVX NSCLC; 94.8% in the assay with SN12C renal; 68.5% with UO-31 renal; 119% in the assay on TK-10 renal; 101% with ACHN renal; 97% with CAKI-1 renal. The growth with A498 renal was 128%; in the assay on CCRF-CEM leukemia, 60.3%; in the assay on MOLT-4 leukemia, 47.5%.

Take `COc1ccc(Nc2nnc(-c3c[nH]c4ccccc34)o2)cc1`: the growth with EKVX NSCLC is 68%; with SN12C renal, 58.6%; in the assay on UO-31 renal, 62.6%; in the assay on TK-10 renal it was 135%; with ACHN renal, 89.6%; with CAKI-1 renal, 72.9%. Also, the results for the growth with A498 renal and with CCRF-CEM leukemia were 130% and 7.79% (active), respectively.

For `COc1ccc(/C=C/c2nc3ccccc3c(=O)n2CC(=O)Nc2ccccc2)cc1`, the growth was 63.1% in the assay with EKVX NSCLC; 8.23% (active) in the assay on SN12C renal; -33% (active) with UO-31 renal; -9.9% (active) with TK-10 renal; -60% (active) in the assay with ACHN renal; 35.1% in the assay on CAKI-1 renal. Further, the growth was -43% (active) in the assay on A498 renal, 88.3% with CCRF-CEM leukemia and 86.7% in the assay on MOLT-4 leukemia.

In the case of `Nc1nn2c(-c3cc4cc(Br)ccc4oc3=O)ccnc2c1N=Nc1ccc(S(N)(=O)=O)cc1`, the growth is 91.9% with EKVX NSCLC; 74% in the assay with SN12C renal; 76.6% with UO-31 renal; 114% in the assay with TK-10 renal; 95.7% with ACHN renal; 81% with CAKI-1 renal. Besides, the figures for the growth in the assay on A498 renal, with CCRF-CEM leukemia and with MOLT-4 leukemia were 149%, 82.3% and 89.9%, respectively.

On to `O=C(CSc1nnc(-c2ccc(-c3nc4ccc(Cl)cc4[nH]3)cc2)o1)Nc1ccc(Br)cc1`, for which the growth with EKVX NSCLC is 41.9%; in the assay on SN12C renal, -22.3% (active); in the assay on UO-31 renal it was 36.6%; with TK-10 renal, 75.9%; in the assay on ACHN renal, -69.1% (active); in the assay on CAKI-1 renal it was -25.1% (active). Moreover, the growth with A498 renal is 162%; in the assay with CCRF-CEM leukemia, 9.42% (active); in the assay on MOLT-4 leukemia, 13.9%.
